Reference: ChEMBL document CHEMBL3433997, “St. Jude Leishmania screening dataset” (2016)

Experiments:
Format in all cases: functional
[1] = biological target: Solute carrier family 2, facilitated glucose transporter member 1 (Homo sapiens) (UniProt P11166); assay: ST_JUDE_LEISH: Cytotoxicity at 2uM final concentration against transgenic Leishmania Mexicana promastigotes LmGLUT1 that are glucose transport deficient and complemented with the human glucose transporter GLUT1. Activity is measured by DNA content using SYBR green in vitro
Solute carrier family 2, facilitated glucose transporter member 1 (Homo sapiens), sequence (P11166 whole entry): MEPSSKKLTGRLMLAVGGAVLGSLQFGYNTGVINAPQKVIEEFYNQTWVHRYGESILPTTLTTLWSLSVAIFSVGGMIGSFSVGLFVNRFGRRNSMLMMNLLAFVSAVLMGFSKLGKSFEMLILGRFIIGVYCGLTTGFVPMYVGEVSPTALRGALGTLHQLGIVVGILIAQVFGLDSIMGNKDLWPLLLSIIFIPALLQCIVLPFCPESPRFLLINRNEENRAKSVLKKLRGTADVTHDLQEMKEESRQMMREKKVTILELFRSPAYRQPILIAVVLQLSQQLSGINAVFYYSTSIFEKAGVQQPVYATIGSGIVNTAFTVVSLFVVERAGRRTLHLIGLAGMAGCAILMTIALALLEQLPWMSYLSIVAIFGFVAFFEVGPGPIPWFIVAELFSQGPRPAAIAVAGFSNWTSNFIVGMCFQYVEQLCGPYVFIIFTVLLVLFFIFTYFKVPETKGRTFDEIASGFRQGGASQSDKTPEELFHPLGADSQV

[2] = biological target: Hexose transporter 1 (Plasmodium falciparum) (UniProt O97467); assay: ST_JUDE_LEISH: Cytotoxicity at 2uM final concentration against transgenic Leishmania Mexicana promastigotes LmPfHT that are glucose transport deficient and complemented with the Plasmodium falciparum hexose transporter. Activity is measured by DNA content using SYBR green in vitro
[3] = biological target: Glucose transporter (Leishmania mexicana) (UniProt O61059); assay: ST_JUDE_LEISH: Cytotoxicity at 2uM final concentration against transgenic Leishmania Mexicana promastigotes LmGT2 that are glucose transport deficient and complemented with the L. Mexicana glucose transporter 2. Activity is measured by DNA content using SYBR green in vitro

CC(C)(C)c1ccc(CN2CCCCC(NC(=O)c3cc(-c4ccccc4Cl)cs3)C2)cc1 (stereo not drawn)
inhibition [1]: 2.83%
inhibition [2]: 3.91%
inhibition [3]: 1%

O=C(Nc1cccc(CN2CCCN(Cc3cccc(O)c3)CC2)c1)c1ccc(-c2ccccc2)cc1
inhibition [1]: -3.92%
inhibition [2]: -2.77%
inhibition [3]: -0.17%

CN1CCc2ccc(NC(=O)Nc3ccc(-c4ccccc4)cc3)cc2C1
inhibition [1]: 1.53%
inhibition [2]: 0.83%
inhibition [3]: 0.87%

N#Cc1ccc2c(c1)CCN(CCC1CCC(NC(=O)/C=C/c3nc4ccccc4s3)CC1)CC2 (stereo not drawn)
inhibition [1]: 1.83%
inhibition [2]: 0.31%
inhibition [3]: -0.08%

COc1ccc(CNCc2ccsc2)cc1-c1ccc(OC)c(S(=O)(=O)NCCN2CCCC2)c1
inhibition [1]: 1.22%
inhibition [2]: 1.92%
inhibition [3]: -1.86%

NC(=O)c1cccc(C(=O)Nc2cccc(-c3cccc(-c4nc5cc(F)ccc5[nH]4)c3)c2)c1
inhibition [1]: -0.39%
inhibition [2]: 0.68%
inhibition [3]: -0.72%

Cc1ccc2[nH]c3c(c2c1)CC(C(=O)NCCC(C)C)NC31CCN(Cc2ccccc2)CC1 (stereo not drawn)
inhibition [1]: 0.11%
inhibition [2]: -3.4%
inhibition [3]: 0.79%

Cn1c(NC(=O)C2CCCN(C(=O)c3ccc(O)c(-c4ccc(Cl)c(Cl)c4)c3)C2)nc2ccccc21 (stereo not drawn)
inhibition [1]: 0.08%
inhibition [2]: -0.09%
inhibition [3]: -7.08%

CNCCNCc1ccc(-c2ccc(-c3nc4cccc(C)c4[nH]3)s2)cc1
inhibition [1]: 2.93%
inhibition [2]: 2.48%
inhibition [3]: 3.92%

Cc1cccc2nc(-c3ccc(-c4cccc(CNCC5CCCO5)c4)cc3)[nH]c12 (stereo not drawn)
inhibition [1]: 12.7%
inhibition [2]: 10.1%
inhibition [3]: 8.96%

CC(Cc1ccc(NS(=O)(=O)c2ccc(CC(C)NCCc3cccc(Cl)c3)cc2)cc1)NCCc1cccc(Cl)c1 (stereo not drawn)
inhibition [1]: 0.89%
inhibition [2]: 9.69%
inhibition [3]: 7.25%

NC(=O)COc1cccc2c1CCN(CCN1CCC(NC(=O)c3ccc(-c4ccc(Cl)cc4)cc3)CC1)C2
inhibition [1]: 1.06%
inhibition [2]: 4.42%
inhibition [3]: 2.71%

CCOc1cc(C(=O)N[C@@H](Cc2ccccc2)[C@H](O)CNCc2cc(OC)cc(OC)c2)cc(N2CCCS2(=O)=O)c1
inhibition [1]: -0.26%
inhibition [2]: -0.9%
inhibition [3]: 1.04%

CC(C)C[C@@H](/C=N/N1CCOC1=O)NC(=O)[C@H](CC(C)C)NC(=O)c1ccc(OCCN2CCOCC2)cc1
inhibition [1]: 1.39%
inhibition [2]: 6.46%
inhibition [3]: 3.93%

COc1cccc2cc(C(=O)N[C@@H](CC(C)C)C(=O)N[C@H](C=NN3CCCC3=O)Cc3ccccc3)oc12
inhibition [1]: 2.46%
inhibition [2]: 5.52%
inhibition [3]: 2.7%

O=C(NCCc1ccccc1)N(Cc1cccc(-c2ccc(CNCc3ccc4c(c3)OCO4)cc2)c1)C1CCN(Cc2ccccc2)CC1
inhibition [1]: 1.17%
inhibition [2]: 2.76%
inhibition [3]: 1.29%

Clc1ccc(Cl)c2[nH]c(CNCCCNc3nc4ccccc4[nH]3)cc12
inhibition [1]: 0.92%
inhibition [2]: 2.67%
inhibition [3]: 1.29%

CC(C)(C)c1ccc(CN2CCC(NC(=O)c3ccc(-c4ccccc4F)s3)CC2)cc1
inhibition [1]: 0.69%
inhibition [2]: -2.65%
inhibition [3]: -2.5%

C=C[C@]1(C)C[C@@H](OC(=O)c2n[nH]c3ccccc3c2=O)[C@]2(C)[C@H](C)CC[C@]3(CCC(=O)[C@H]32)[C@@H](C)[C@@H]1O
inhibition [1]: 5.34%
inhibition [2]: 0.28%
inhibition [3]: -0.71%

Oc1ccc2c(CNC3CCCCC3)c(O)ccc2c1CNC1CCCCC1
inhibition [1]: -0.71%
inhibition [2]: 0.24%
inhibition [3]: 0.34%

COc1ccc2ncc(Cl)c(CCN3CCC(NCc4ccc5c(n4)NC(=O)CS5)CC3)c2c1
inhibition [1]: 7.16%
inhibition [2]: 11%
inhibition [3]: 2.97%

FC(F)(F)COc1ccc2ccccc2c1CNCCCCCCNCc1c(OCC(F)(F)F)ccc2ccccc12
inhibition [1]: 1.61%
inhibition [2]: 0.57%
inhibition [3]: -1.38%

O=C(Nc1ccc2c(c1)CCCN2S(=O)(=O)c1cccs1)c1cc([N+](=O)[O-])ccc1Cl
inhibition [1]: 5%
inhibition [2]: 8.25%
inhibition [3]: 3.5%

C=CCc1cc(Br)ccc1OCCCOc1c(N)nc(N)nc1N
inhibition [1]: 6.42%
inhibition [2]: 7.13%
inhibition [3]: 3.62%

COCC(C)n1c(C)cc(C(=O)CSc2nnc(Nc3ccccc3)s2)c1C (stereo not drawn)
inhibition [1]: 1.18%
inhibition [2]: 1.49%
inhibition [3]: -0.94%

O=C1c2ccccc2C(=O)N1c1ccc(S(=O)(=O)N2CCOCC2)cc1
inhibition [1]: 8.7%
inhibition [2]: 6.66%
inhibition [3]: 8.08%

O=C(CCc1nc2c(cnn2-c2ccccc2)c(=O)[nH]1)NC1CCSc2ccccc21 (stereo not drawn)
inhibition [1]: 0.18%
inhibition [2]: 1.79%
inhibition [3]: -2.08%

COc1cccc(CNC[C@@H](O)[C@H](Cc2ccccc2)NC(=O)c2cc(C(C)C)cc(N3CCCC3=O)c2)c1
inhibition [1]: -1.08%
inhibition [2]: 0.91%
inhibition [3]: -1.21%

O=C1NC(c2ccccc2)C2(CCN(CC(O)COc3cccc4ncccc34)CC2)O1 (stereo not drawn)
inhibition [1]: 2.46%
inhibition [2]: 3.19%
inhibition [3]: 1.26%

N#Cc1c(N2CCN(c3ccc(F)cc3)CC2)nc(N)c2c(N)nc3c(c12)CC(=O)N3C1CC1
inhibition [1]: -2.19%
inhibition [2]: 5.18%
inhibition [3]: 13.5%

CCc1ccc(C2CCN(CCCCNC(=O)c3ccc(NC(=O)c4ccc(Cl)cc4)cc3)CC2)c(OCCO)c1
inhibition [1]: 3.01%
inhibition [2]: 2.33%
inhibition [3]: 1.61%
